Assay in all cases: yeast three-hybrid, YBZ-1, SC-Leu-His + 0.5 mM 3-AT, 4 days
What all share (conditions): tags: N-Gal4 AD-HA kept; label: inside an RPR1-promoter hybrid RNA with tandem MS2 sites; ssRNA

Test [1] addresses PUM1 PUF domain R5-KAV (Homo sapiens, UniProt Q14671 828-1176, C1007K;R1008A;Q1011V). The method in brief: (§1)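 Pumilio-1 PUF domain libraries, randomized at the three base-contacting residues of each repeat, were co-expressed with matching RNA elements from a centromeric plasmid in strain YBZ-1, which carries a LexA–MS2 coat fusion and a HIS3 reporter. Transformants grew for four days on SC-Leu (input) or on SC-Leu-His + 0.5 mM 3-AT (selection), and the repeat regions were PCR-amplified and Illumina-sequenced. The interaction score is the log change in variant frequency from input to selection. That logarithm is base 2, with a pseudocount of 1 where a variant was absent.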

Test [2] addresses PUM1 PUF domain R1-TRK (Homo sapiens, UniProt Q14671 828-1176, S863T;Q867K). The method in brief: as §1
Test [3] concerns the target PUM1 PUF domain R1-TKR (Homo sapiens, UniProt Q14671 828-1176, S863T;R864K;Q867R). The gist of the method:
as §1

The target of test [4] is PUM1 PUF domain R3-RVK (Homo sapiens, UniProt Q14671 828-1176, C935R;R936V;Q939K). The method in brief:
as §1

Test [5] has as its target PUM1 PUF domain R3-PRQ (Homo sapiens, UniProt Q14671 828-1176, C935P). The gist of the method:
as §1

Test [6] deals with PUM1 PUF domain R8-VFR (Homo sapiens, UniProt Q14671 828-1176, N1122V;Y1123F;Q1126R). The gist of the method: as §1
PUM1 PUF domain R8-VFR, sequence (Q14671 828-1176 N1122V/Y1123F/Q1126R): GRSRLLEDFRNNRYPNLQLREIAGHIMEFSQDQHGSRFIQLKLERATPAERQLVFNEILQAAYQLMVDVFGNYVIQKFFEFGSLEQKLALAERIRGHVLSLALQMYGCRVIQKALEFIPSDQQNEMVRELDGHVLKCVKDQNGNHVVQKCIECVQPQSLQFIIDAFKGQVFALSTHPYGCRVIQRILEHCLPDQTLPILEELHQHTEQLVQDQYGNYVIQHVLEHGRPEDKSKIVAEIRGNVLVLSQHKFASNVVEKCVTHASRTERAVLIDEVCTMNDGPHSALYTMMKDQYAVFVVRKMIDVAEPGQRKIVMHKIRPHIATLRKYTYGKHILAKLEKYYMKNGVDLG
Test [7] concerns the target PUM1 PUF domain R8-LFW (Homo sapiens, UniProt Q14671 828-1176, N1122L;Y1123F;Q1126W). The method in brief: as §1
The target in test [8] is PUM1 PUF domain R4-PYR (Homo sapiens, UniProt Q14671 828-1176, N971P;H972Y;Q975R). The method in brief: as §1
PUM1 PUF domain R4-PYR, sequence (Q14671 828-1176 N971P/H972Y/Q975R): as the sequence (Q14671 828-1176 N1122V/Y1123F/Q1126R) above, with N144P, H145Y, Q148R, V295N, F296Y, R299Q counted along it
Test [9] addresses PUM1 PUF domain R3-MYD (Homo sapiens, UniProt Q14671 828-1176, C935M;R936Y;Q939D). The gist of the method:
as §1

The target in test [10] is PUM1 PUF domain R3-SND (Homo sapiens, UniProt Q14671 828-1176, C935S;R936N;Q939D). The gist of the method: as §1
PUM1 PUF domain R3-SND, sequence (Q14671 828-1176 C935S/R936N/Q939D): as the sequence (Q14671 828-1176 N1122V/Y1123F/Q1126R) above, with C108S, R109N, Q112D, V295N, F296Y, R299Q counted along it

PUM1 PUF domain R3-RVK, sequence (Q14671 828-1176 C935R/R936V/Q939K): as the sequence (Q14671 828-1176 N1122V/Y1123F/Q1126R) above, with C108R, R109V, Q112K, V295N, F296Y, R299Q counted along it
PUM1 PUF domain R1-TKR, sequence (Q14671 828-1176 S863T/R864K/Q867R): as the sequence (Q14671 828-1176 N1122V/Y1123F/Q1126R) above, with S36T, R37K, Q40R, V295N, F296Y, R299Q counted along it
PUM1 PUF domain R8-LFW, sequence (Q14671 828-1176 N1122L/Y1123F/Q1126W): as the sequence (Q14671 828-1176 N1122V/Y1123F/Q1126R) above, with V295L, R299W counted along it
PUM1 PUF domain R5-KAV, sequence (Q14671 828-1176 C1007K/R1008A/Q1011V): as the sequence (Q14671 828-1176 N1122V/Y1123F/Q1126R) above, with C180K, R181A, Q184V, V295N, F296Y, R299Q counted along it
PUM1 PUF domain R3-MYD, sequence (Q14671 828-1176 C935M/R936Y/Q939D): as the sequence (Q14671 828-1176 N1122V/Y1123F/Q1126R) above, with C108M, R109Y, Q112D, V295N, F296Y, R299Q counted along it
PUM1 PUF domain R3-PRQ, sequence (Q14671 828-1176 C935P): as the sequence (Q14671 828-1176 N1122V/Y1123F/Q1126R) above, with C108P, V295N, F296Y, R299Q counted along it
PUM1 PUF domain R1-TRK, sequence (Q14671 828-1176 S863T/Q867K): as the sequence (Q14671 828-1176 N1122V/Y1123F/Q1126R) above, with S36T, Q40K, V295N, F296Y, R299Q counted along it

As for “GGCUAGAACUAGUGGAUCCCCCGGCGCCCGGCGGCUCGAGCCCGGGUAAGUGUCAAUAGUCUGCAUGCCGCCGGGCGCCAUGCCUGCAGGUCGACUCUAGAAAACAUG”, the binding signal in test [1] was 4 log2 enrichment (interaction score).
As for “GGCUAGAACUAGUGGAUCCCCCGGCGCCCGGCGGCUCGAGCCCGGGUAAGUGUAAAUUGUCUGCAUGCCGCCGGGCGCCAUGCCUGCAGGUCGACUCUAGAAAACAUG”, the binding signal was 3.04 log2 enrichment (interaction score) in test [2] and 1.37 log2 enrichment (interaction score) in [3].
For “GGCUAGAACUAGUGGAUCCCCCGGCGCCCGGCGGCUCGAGCCCGGGUAAGUGUAAAUCGUCUGCAUGCCGCCGGGCGCCAUGCCUGCAGGUCGACUCUAGAAAACAUG”, the binding signal in test [3] was 6.21 log2 enrichment (interaction score).
As for “GGCUAGAACUAGUGGAUCCCCCGGCGCCCGGCGGCUCGAGCCCGGGUAAGUGUAAAUAGUCUGCAUGCCGCCGGGCGCCAUGCCUGCAGGUCGACUCUAGAAAACAUG”, the binding signal was 2.2 log2 enrichment (interaction score) in [4], 4.52 log2 enrichment (interaction score) in [5], 3.9 log2 enrichment (interaction score) in [6] and 2.5 log2 enrichment (interaction score) in test [7].
On to “GGCUAGAACUAGUGGAUCCCCCGGCGCCCGGCGGCUCGAGCCCGGGUAAGUGUAUAUAGUCUGCAUGCCGCCGGGCGCCAUGCCUGCAGGUCGACUCUAGAAAACAUG”, for which the binding signal in test [8] is 7.09 log2 enrichment (interaction score).
Turning to “GGCUAGAACUAGUGGAUCCCCCGGCGCCCGGCGGCUCGAGCCCGGGUAAGUGUACAUAGUCUGCAUGCCGCCGGGCGCCAUGCCUGCAGGUCGACUCUAGAAAACAUG”, in [8], the binding signal was 5.23 log2 enrichment (interaction score).
With “GGCUAGAACUAGUGGAUCCCCCGGCGCCCGGCGGCUCGAGCCCGGGUAAGUGUAAUUAGUCUGCAUGCCGCCGGGCGCCAUGCCUGCAGGUCGACUCUAGAAAACAUG”, the binding signal in test [4] is 5.35 log2 enrichment (interaction score); in [9], 2.42 log2 enrichment (interaction score).
With “GGCUAGAACUAGUGGAUCCCCCGGCGCCCGGCGGCUCGAGCCCGGGUAAGCGUAAAUAGUCUGCAUGCCGCCGGGCGCCAUGCCUGCAGGUCGACUCUAGAAAACAUG”, the binding signal in [6] is 4.1 log2 enrichment (interaction score); in test [7], 2.4 log2 enrichment (interaction score).
Turning to “GGCUAGAACUAGUGGAUCCCCCGGCGCCCGGCGGCUCGAGCCCGGGUAAGUGUAAGUAGUCUGCAUGCCGCCGGGCGCCAUGCCUGCAGGUCGACUCUAGAAAACAUG”, the binding signal is 2.53 log2 enrichment (interaction score) in [4] and 5.25 log2 enrichment (interaction score) in test [10].

These data come from publication PMC8384837, “Expanding the binding specificity for RNA recognition by a PUF domain”.
